High-throughput results: PubChem BioAssay, several laboratories
M1 antagonist: antagonists of rat M1 muscarinic receptor | P08482 | CHO-M1 cells, Fluo-4 calcium, ACh EC80 antagonist mode; active compounds read low | B-score at 10 µM | 64,000 tested, 3.4% active | AID 628;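 active means calcium fluorescence response, raw or row-and-column corrected B-score, differing from the plate sample mean either way at a set confidence level, mostly lower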
WNV NS2B-NS3 inh: blocks West Nile virus NS2B-NS3 protease activity | P06935 | WNV NS2B-NS3 protease, fluorogenic substrate Ex360/Em465; active compounds read low | z-score (concentration not given with the values) | 65,000 tested, 0.18% active | AID 577; in the data active means z-score below about -3
Htt clearance: compounds clearing mutant huntingtin protein; inhibition, % at 1.5 µM; HeLa Exon1htt(103Q)mCFP, aggregate imaging; zero = plate's median compound well; AID 853; 47,000 tested, 0.42% active;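 active means inhibition of aggregate fluorescence above about 70%, also judged a hit by eye on the cell image, limit read from the data, passing the limit was not always enough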;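 further: cells exposed to compound for three days before fixation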
M1 ag: agonists of M1 muscarinic receptor; 64,000 tested, 3% active; CHO-M1 cells, Fluo-4 calcium fluorescence, agonist mode; active compounds read high; B-score at 10 µM;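 active means fluorescence rise, raw or as B-score row- and column-corrected plate score, outside the 99.7% band of its plate's samples, either direction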
D1 mod: D1 dopamine receptor (human) allosteric modulation. P21728. HEK293 D1, CRE-luciferase, dopamine EC30 potentiation; actives deviate in either direction. B-score at 10 µM. 58,000 tested, 5.9% active. AID 641;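 active means luminescence count or its row- and column-corrected plate score outside the 99.7% band of the plate's sample wells, on either side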
Target sequence (P21728 whole entry, looked up): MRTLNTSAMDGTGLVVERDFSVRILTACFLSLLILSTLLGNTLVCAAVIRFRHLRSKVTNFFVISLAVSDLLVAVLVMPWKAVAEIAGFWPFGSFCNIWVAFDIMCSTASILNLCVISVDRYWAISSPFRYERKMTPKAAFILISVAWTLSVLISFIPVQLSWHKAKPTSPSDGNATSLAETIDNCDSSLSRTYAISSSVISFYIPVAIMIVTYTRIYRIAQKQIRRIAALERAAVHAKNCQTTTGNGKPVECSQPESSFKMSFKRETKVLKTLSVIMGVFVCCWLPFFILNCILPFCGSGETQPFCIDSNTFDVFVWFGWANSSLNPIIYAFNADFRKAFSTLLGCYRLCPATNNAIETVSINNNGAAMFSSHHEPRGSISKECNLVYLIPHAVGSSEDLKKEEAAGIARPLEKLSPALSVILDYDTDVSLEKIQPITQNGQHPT
M1 antag confirm: confirmation of rat M1 muscarinic receptor antagonists; 1,700 tested, 43% active; shares compounds with M1 antagonist; CHO-M1 cells, Fluo-4 calcium, ACh EC80 antagonism; active compounds read low; calcium response (max-min fluorescence) at 10 µM;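 active means calcium response below the same-plate mean of wells given acetylcholine alone at its 80%-effect dose, minus 3 SD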
mGluR4 antag: mGluR4 (human) activity, M1 antagonist secondary assay; shares compounds with M1 antagonist; CHO-mGluR4 calcium flux, Fluo-4 fluorescence, glutamate EC80; active compounds read low; fluorescence response (max-min) at 10 µM; 1,700 tested, 0.9% active; AID 678;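 active means fluorescence response below the plate's average for near-maximal glutamate wells, less 3 SD of those wells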;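 further: raw unnormalized fluorescence span taken in the window right after glutamate addition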
D1 PAM confirm: D1 receptor (human) allosteric modulation, confirmed; shares compounds with D1 mod; luminescence at 10 µM; 2,200 tested, 88% active; AID 642; HEK293 D1 CRE-luciferase, dopamine EC30 potentiation; active compounds read high;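 active means luminescence in either of two replicates above the same-plate mean plus 3 SD of the low-dose dopamine control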
D1 ag no DA: D1 (human) signaling in absence of dopamine | shares compounds with D1 mod | HEK293 D1 CRE-luciferase, luminescence, no dopamine; active compounds read high | 1,900 tested, 0.8% active | AID 646 | luminescence at 10 µM; in the data active means luminescence above about 3900
Isoprot counter: alters isoproterenol CRE-luciferase response in HEK293 cells; shares compounds with D1 mod; HEK293 D1 CRE-luciferase, isoproterenol EC30 counter-screen; calls only at 10 µM; 2,200 tested, 63% active;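 active means luminescence in either replicate above plate mean of wells with a partly effective reference agonist dose plus 3 SD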;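 further: isoproterenol raises cAMP through native beta-adrenoceptor Gs so signal bypasses D1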
Each line names hits and unclear results; the compound was inactive in the other large screens (follow-up assays come after a bar, where shown). Rows were chosen to be rich in hits. Some 8.9% of all compounds tested hit in one or more screens of this group.

Cc1ccc(C2CC(=O)Nc3cc4c(cc32)OCCO4)s1 (stereo not given)	none
CS(=O)(=O)N1CCN(C(=O)c2cc(-c3ccncc3)nc3ccc(Cl)cc23)CC1	none
CCOC(=O)Nc1ccc2c(c1)Sc1ccccc1N2C(=O)CCN1CCOCC1	M1 antagonist -3.48, D1 mod 4.83 (no result: Htt clearance) | M1 antag confirm 317 | mGluR4 antag inactive | D1 PAM confirm 8528 | Isoprot counter active
COCCNc1nc(C(C)(C)C)nc2c1nnn2Cc1ccccc1Cl	none
Nc1ccc(Cl)cc1/C(=N/O)c1ccccc1	none (no result: Htt clearance, D1 mod)
Cc1nccn1CCc1n[nH]c(=S)n1Cc1ccccc1	M1 antagonist -9.5 (no result: Htt clearance) | M1 antag confirm 314 | mGluR4 antag inactive
CN1C(=O)NC(c2ccc(O)cc2)C(C(=O)c2cccs2)C1(O)C(F)(F)F (stereo not given)	M1 antagonist -3.35 | M1 antag confirm inactive | mGluR4 antag inactive
CC(Oc1ccc(Cl)cc1Cl)C(=O)NCc1ccncc1 (stereo not given)	M1 antagonist -2.43, D1 mod 6.74 (no result: Htt clearance) | M1 antag confirm inactive | mGluR4 antag inactive | D1 PAM confirm 14184 | D1 ag no DA inactive | Isoprot counter active
Cc1cccc(CSc2nnc(NC(=O)c3ccco3)s2)c1	none (no result: M1 antagonist, WNV NS2B-NS3 inh, M1 ag, D1 mod)
CC(/C=C1\N=C(SCc2ccccc2Cl)SC1=O)=C\c1ccccc1	none (no result: M1 antagonist, WNV NS2B-NS3 inh, M1 ag, D1 mod)
CCN(CC)CCOC(=O)C(c1ccccc1)c1ccccc1	M1 antagonist -12.7 (no result: Htt clearance) | M1 antag confirm 18.8 | mGluR4 antag inactive
COc1ccc(S(=O)(=O)NCc2ccccn2)cc1Cl	none
COc1ccc(S(=O)(=O)N2CCCN(CC(=O)C(C)(C)C)CC2)cc1	none (no result: Htt clearance)
CCOC(=O)c1sc(NC(=O)CSc2nc3c(cc2C#N)CCCCCC3)c(C#N)c1C	none
O=C(CCC(=O)c1cccs1)OCC(=O)N1CCN(C(=O)c2ccco2)CC1	none (no result: M1 antagonist, Htt clearance, M1 ag)
c1coc(CNc2ncnc3nc[nH]c23)c1	none (no result: Htt clearance)
COC(=O)c1sc2ccccc2c1NC(=O)c1cccs1	M1 antagonist -1.4, D1 mod 18.8 | M1 antag confirm 642 | mGluR4 antag inactive | D1 PAM confirm 20828 | D1 ag no DA inactive | Isoprot counter active
COC(=O)CSc1nc2sc3c(c2c(=O)n1C1CCCCC1)CCN(C)C3	M1 antagonist -2.68, M1 ag -2.73, D1 mod 14.5 | M1 antag confirm 486 | mGluR4 antag inactive | D1 PAM confirm 21932 | D1 ag no DA inactive | Isoprot counter active
Nn1c(Nc2ccccc2)nc2ccccc2c1=O	none
COC(=O)c1[nH]c2cccc(Cl)c2c1NC(=O)CN(C)C1CCCCC1	M1 antagonist -1.85, D1 mod 11.1 | M1 antag confirm 367 | mGluR4 antag inactive | D1 PAM confirm 16352 | D1 ag no DA inactive | Isoprot counter active
CCCc1cc(C(=O)NCC(C)C)no1	none
O=C(CSc1ncn[nH]1)N1CCN(c2nnc(-c3ccccc3)c3ccccc23)CC1	M1 antagonist -2.9 (no result: Htt clearance) | M1 antag confirm 497 | mGluR4 antag inactive
CCc1nc(NCc2ccco2)c2oc3ccccc3c2n1	M1 antagonist -3.94, D1 mod 13.4 | M1 antag confirm inactive | mGluR4 antag inactive | D1 PAM confirm inactive | Isoprot counter inactive
CCOC(=O)N1CCN(C(=O)CCNS(=O)(=O)c2cc(Br)cnc2N)CC1	none (no result: Htt clearance)
NCCCCCc1nnc(SC/C=C/c2ccccc2)o1	M1 antagonist -3.6 | M1 antag confirm 450 | mGluR4 antag inactive
